Source: PubChem BioAssay (Tox21)
Records with an inconclusive call do not appear. Calls of active or inactive are those of the source. Unless noted, calls follow the shape of the dose curve; as a rule, active = well fitted curve in the direction sought with a large enough effect in the repeat runs; inconclusive = weak or mixed curves; inactive = no such curve, though single readings can be large; an effect the other way counts as inactive or inconclusive.

Key:
[1] = qHTS assay for small molecule agonists of the p53 signaling pathway (AID 651631; calls by dose curve; also: nearly all actives have a fitted effect of over 15% in size)
Summary of the method: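 We treat p53RE-bla HCT-116 cells with compounds for 16 h at 37 °C, add LiveBLAzer B/G FRET substrate for 2 h at room temperature, and measure fluorescence intensity.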

[2] = qHTS assay for small molecules that induce genotoxicity in human embryonic kidney cells expressing luciferase-tagged ATAD5 (AID 651632); also: nearly all actives have a fitted effect of over 15% in size
Summary of the method: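 Quantitative HTS in HEK293T expressing luciferase-tagged ATAD5, whose levels rise upon DNA damage. Exposure ran 16 hr at 37C and 5% CO2, with luminescence read 30 min after Amplite addition at room temperature.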

[3] = qHTS assay for small molecule agonists of the p53 signaling pathway - cell viability (AID 651633; calls by dose curve;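 also: p53RE-bla HCT reporter cells with a stable beta-lactamase p53 reporter; series mostly up to about 83 µM; nearly all actives have a fitted effect of over 30% in size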)
Summary of the method: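 p53RE-bla cells were treated with compound for 16 hours at 37 C. Cytotoxicity was then measured as CellTiter-Glo luminescence after 30 min at room temperature.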

[4] = qHTS assay for small molecules that induce genotoxicity in human embryonic kidney cells expressing luciferase-tagged ATAD5 - cell viability (AID 651634; calls by dose curve; also: nearly all actives have a fitted effect of over 25% in size)
Summary of the method: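 After 15.5 hr incubation with compound at 37C, 5% CO2, HEK293T ATAD5-luciferase cells received CellTiter-Fluor reagent; fluorescence intensity was quantified following 30 min at 37C.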

[5] = qHTS assay for small molecule disruptors of the mitochondrial membrane potential - cell viability (AID 720634; calls by dose curve;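 also: human HepG2 liver cancer cells; series mostly up to about 83 µM; nearly all actives have a fitted effect of over 20% in size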)
Summary of the method: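 ATP-based luminescent viability readout (CellTiter-Glo, 30 min, room temperature) in HepG2 cells multiplexed with the m-MPI membrane potential dye; compound exposure lasted 1 hr at 37 C.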

[6] = qHTS assay for small molecule disruptors of the mitochondrial membrane potential (AID 720635)
Summary of the method: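 HepG2 cells exposed to compound 1 hr at 37C, then Mito-MPS dye 30 min. Ratio read of aggregate (540/590 nm) versus monomer (490/535 nm) fluorescence.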

[7] = qHTS assay to test for compound auto fluorescence at 590 nm (red) in HepG2 cells (AID 720674)
Summary of the method: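 Seeding: 2,000 HepG2 cells/well, MEM/10% FBS, overnight 37 C. Dosing: compound vs DMSO. Incubation: 1 hr, 37 C, 5% CO2. Read: fluorescence 540 ex/590 em, Rose Bengal sodium as red reference.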

[8] = qHTS assay to test for compound auto fluorescence at 535 nm (green) in HepG2 cells (AID 720675)
[9] = qHTS assay to test for compound auto fluorescence at 460 nm (blue) in HEK293 cells (AID 720678)
Summary of the method: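 Auto fluorescence in the blue band was quantified as triamterene equivalency. HEK293 cells were seeded at 2,000/well, dosed after a 4-5 hr attachment, and kept overnight at 37C before the 405/460 nm reading.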

[10] = qHTS assay to test for compound auto fluorescence at 590 nm (red) in HEK293 cells (AID 720679)
Summary of the method: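 Autofluorescence equivalency to Rose Bengal sodium, 540/590nm, in HEK293 cells exposed overnight to 23 nL compound per well.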

[11] = qHTS assay to test for compound auto fluorescence at 535 nm (green) in HEK293 cells (AID 720680)
[12] = qHTS assay to test for compound auto fluorescence at 460 nm (blue) in HEK293 cell free culture (AID 720681)
Summary of the method: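 Compounds were added to cell-free DMEM with 10% FBS and fluorescence read directly. The blue channel used 405 nm excitation and 460 nm emission, with triamterene as the reference fluorophore.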

[13] = qHTS assay to test for compound auto fluorescence at 535 nm (green) in HEK293 cell free culture (AID 720682)
Summary of the method: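 Green-channel intensity (Ex/Em 485/535 nm) was recorded from compound-treated wells containing only DMEM with 10% FBS. Fluorescein provided the equivalency standard.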

[14] = qHTS assay to test for compound auto fluorescence at 590 nm (red) in HEK293 cell free culture (AID 720683)
Summary of the method: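 Cell-free wells of DMEM with 10% FBS received compound, and intrinsic fluorescence was read at excitation/emission 540/590 nm. Values expressed as equivalence to Rose Bengal sodium.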

[15] = qHTS assay to test for compound auto fluorescence at 590 nm (red) in HepG2 cell free culture (AID 720684)
Summary of the method: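 Auto fluorescence equivalency versus Rose Bengal sodium, red channel Ex/Em 540/590 nm; compounds in cell-free MEM/10% FBS; DMSO vehicle control.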

[16] = qHTS assay to test for compound auto fluorescence at 460 nm (blue) in HepG2 cell free culture (AID 720685)
Summary of the method: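 Cell-free plates of MEM plus 10% FBS received 23 nL compound or DMSO vehicle; blue-channel (405/460 nm) intensity scored against triamterene as reference fluorophore.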

[17] = qHTS assay to test for compound auto fluorescence at 535 nm (green) in HepG2 cell free culture (AID 720686)
[18] = qHTS assay to test for compound auto fluorescence at 460 nm (blue) in HepG2 cells (AID 720687)
Summary of the method: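 HepG2 cells in MEM with 10% FBS, attached overnight at 37 C, were exposed to compound or DMSO for 1 hr at 37 C, 5% CO2. Blue fluorescence was read at 405/460 nm, with triamterene as reference fluorophore.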

[19] = molecular target: Glucocorticoid receptor (Homo sapiens) (UniProt P04150); test: qHTS assay to identify small molecule agonists of the glucocorticoid receptor (GR) signaling pathway (AID 720691; active = well fitted activation curve with a large enough effect in the signal ratio in the repeat runs, not every such curve was filed as active; the % refers to the signal ratio)
Summary of the method: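 Cells: GR-bla HeLa, endogenous GR with stably integrated GRE-beta-lactamase reporter. Treatment 18 h, 37 C, compounds delivered in DMSO. Detection via LiveBLAzer B/G FRET substrate, 2 h RT, fluorescence intensity.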

[20] = molecular target: Glucocorticoid receptor (Homo sapiens) (UniProt P04150); test: qHTS assay to identify small molecule antagonists of the glucocorticoid receptor (GR) signaling pathway (AID 720692; active = well fitted inhibition curve with a large enough effect in the signal ratio in the repeat runs, not every such curve was filed as active; the % refers to the signal ratio)
Summary of the method: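 Quantitative HTS in antagonist format: HeLa cells expressing endogenous GR and a stably integrated GRE-bla reporter, stimulated with 5 nM dexamethasone (final) alongside test compounds for 18 h.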

Measured: Potency

Sequence of Glucocorticoid receptor (Homo sapiens) (P04150 whole entry, looked up): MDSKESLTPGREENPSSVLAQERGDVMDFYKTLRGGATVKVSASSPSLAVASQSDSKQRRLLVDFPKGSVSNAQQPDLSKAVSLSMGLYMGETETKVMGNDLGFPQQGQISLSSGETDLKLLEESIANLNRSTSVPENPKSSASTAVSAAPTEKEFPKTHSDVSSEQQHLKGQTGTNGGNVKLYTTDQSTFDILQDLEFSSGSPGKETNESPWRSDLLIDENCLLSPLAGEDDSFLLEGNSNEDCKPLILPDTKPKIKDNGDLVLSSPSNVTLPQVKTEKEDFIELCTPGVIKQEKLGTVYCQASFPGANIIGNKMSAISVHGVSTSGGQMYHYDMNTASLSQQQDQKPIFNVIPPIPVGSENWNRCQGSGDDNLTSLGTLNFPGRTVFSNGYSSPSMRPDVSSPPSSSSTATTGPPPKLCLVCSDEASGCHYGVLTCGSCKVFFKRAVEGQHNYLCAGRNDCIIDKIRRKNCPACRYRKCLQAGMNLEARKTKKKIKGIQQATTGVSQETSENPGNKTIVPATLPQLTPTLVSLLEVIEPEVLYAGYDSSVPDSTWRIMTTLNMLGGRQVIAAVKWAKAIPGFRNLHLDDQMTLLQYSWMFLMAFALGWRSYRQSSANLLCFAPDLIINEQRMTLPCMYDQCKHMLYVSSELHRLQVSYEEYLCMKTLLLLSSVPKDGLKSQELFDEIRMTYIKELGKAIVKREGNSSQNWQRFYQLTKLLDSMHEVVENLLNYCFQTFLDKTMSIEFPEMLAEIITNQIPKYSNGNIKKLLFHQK

Nc1ccc(Cc2ccc(N)cc2)cc1
inactive: all assays above

COCCl
inactive: all assays above

O=NN1CCCCCCC1
inactive: all assays above

O=[N+]([O-])c1ccccc1
inactive: all assays above

CC(NC(C)(C)C)C(=O)c1cccc(Cl)c1 (stereo unspecified)
inactive: all assays above

COC(=O)NC(=S)Nc1ccccc1NC(=S)NC(=O)OC
inactive: all assays above

Clc1ccc(Cl)cc1
inactive: all assays above

ClCc1cccnc1
inactive: all assays above

CCOP(=S)(OCC)SCCSCC
not listed: [6]
inactive: all other assays above

CCC12COCN1COC2
not listed: [6] | [19] | [20]
inactive: all other assays above

CCN(CC)CCO
inactive: all assays above
